Measurements from the supplement of paper PMC3545927.
Some of the results follow. The hit rate among all sequences tested is not known here.

Target: furin, P09958
Experiment: furin cleavage Z-score vs untreated control; higher = more cleavage, active = 3.5 or more, inactive = 1 or less, 8 variable residues between constant flanks
Procedure, shortened: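 Read counts from sequencing released DNA gave abundance for each bead-bound 8-mer peptide–cDNA fusion cut by purified furin over 7.5, 15 or 30 min. The cleavage Z-score compares log counts with furin-free reactions after lowess adjustment and median absolute deviation scaling.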
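Further: purified furin at 1:10 enzyme:substrate in 50 mM HEPES pH 7.5.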

furin, P09958, sequence (P09958 whole entry): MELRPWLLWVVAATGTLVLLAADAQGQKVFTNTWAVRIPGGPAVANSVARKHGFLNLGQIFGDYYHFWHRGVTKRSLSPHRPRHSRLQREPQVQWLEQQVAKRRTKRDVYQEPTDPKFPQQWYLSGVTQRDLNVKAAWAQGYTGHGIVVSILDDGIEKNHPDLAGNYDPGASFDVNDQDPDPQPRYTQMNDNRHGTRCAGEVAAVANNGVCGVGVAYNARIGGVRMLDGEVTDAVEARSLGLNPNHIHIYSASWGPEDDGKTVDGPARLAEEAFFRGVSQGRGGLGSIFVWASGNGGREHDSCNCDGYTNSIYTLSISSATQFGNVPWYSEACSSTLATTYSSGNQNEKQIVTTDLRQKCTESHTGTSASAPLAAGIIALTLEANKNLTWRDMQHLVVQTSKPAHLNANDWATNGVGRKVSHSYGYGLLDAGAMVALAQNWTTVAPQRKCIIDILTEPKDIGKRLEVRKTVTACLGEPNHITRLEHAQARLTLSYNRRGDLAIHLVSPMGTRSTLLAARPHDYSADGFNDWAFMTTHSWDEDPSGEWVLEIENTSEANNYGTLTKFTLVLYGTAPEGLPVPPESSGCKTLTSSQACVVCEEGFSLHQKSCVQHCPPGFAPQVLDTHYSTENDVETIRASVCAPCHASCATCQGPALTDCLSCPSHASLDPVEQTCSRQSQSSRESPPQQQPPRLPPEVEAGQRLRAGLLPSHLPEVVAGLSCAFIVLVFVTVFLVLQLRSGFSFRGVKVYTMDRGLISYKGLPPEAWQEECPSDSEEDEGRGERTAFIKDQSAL

For CAYTPCSAHLAGNASASA [HC2469], the “furin cleavage Z-score” value (7.5 min) was -1.25 (inactive), the “furin cleavage Z-score” value (15 min) was -1.32 (inactive) and the “furin cleavage Z-score” value (30 min) was -1.27 (inactive).

CALMTHFFSVAGNASASA [HC1583] was tested, and the “furin cleavage Z-score” value (7.5 min) was -2.19 (inactive), the “furin cleavage Z-score” value (15 min) was -1.38 (inactive) and the “furin cleavage Z-score” value (30 min) was -1.85 (inactive).

With CARKKRAAGQAGNASASA [FS-1727] the “furin cleavage Z-score” value (7.5 min) was 10.8 (active), the “furin cleavage Z-score” value (15 min) was 11.8 (active) and the “furin cleavage Z-score” value (30 min) was 8.92 (active).

With CARKKRLEEQAGNASASA [FS-1857] the “furin cleavage Z-score” value (7.5 min) was -0.193 (inactive), the “furin cleavage Z-score” value (15 min) was 1.1 and the “furin cleavage Z-score” value (30 min) was 0.0714 (inactive).

CASEMEECSQAGNASASA [HC1797] was tested, and the “furin cleavage Z-score” value (7.5 min) was 1.23, the “furin cleavage Z-score” value (15 min) was -0.566 (inactive) and the “furin cleavage Z-score” value (30 min) was 0.242 (inactive).

In the case of CARKKRFAKQAGNASASA [FS-2692], the “furin cleavage Z-score” value (7.5 min) is reported as 5.98 (active), the “furin cleavage Z-score” value (15 min) is reported as 8.51 (active) and the “furin cleavage Z-score” value (30 min) is reported as 8.88 (active).

For CADEMEECSQAGNASASA [HC1791], the “furin cleavage Z-score” value (7.5 min) was 6.21 (active), the “furin cleavage Z-score” value (15 min) was -2.13 (inactive) and the “furin cleavage Z-score” value (30 min) was -5.81 (inactive).

For CATPIAAAGQAGNASASA [HC1639], the “furin cleavage Z-score” value (7.5 min) was -1.29 (inactive), the “furin cleavage Z-score” value (15 min) was -1.26 (inactive) and the “furin cleavage Z-score” value (30 min) was -1.59 (inactive).

For CARKMRDDERAGNASASA [FS-1904], the “furin cleavage Z-score” value (7.5 min) was 0.00727 (inactive), the “furin cleavage Z-score” value (15 min) was -0.39 (inactive) and the “furin cleavage Z-score” value (30 min) was -1.4 (inactive).

CARKKRWAERAGNASASA [FS-3257] was tested, and the “furin cleavage Z-score” value (7.5 min) was 8.39 (active), the “furin cleavage Z-score” value (15 min) was 10.8 (active) and the “furin cleavage Z-score” value (30 min) was 10.8 (active).

For CALEMEECSQAGNASASA [HC1785], the “furin cleavage Z-score” value (7.5 min) was 0.133 (inactive), the “furin cleavage Z-score” value (15 min) was 0.777 (inactive) and the “furin cleavage Z-score” value (30 min) was -0.27 (inactive).

With CACLLLLAAGAGNASASA [HC1658] the “furin cleavage Z-score” value (7.5 min) was -0.897 (inactive), the “furin cleavage Z-score” value (15 min) was -1.64 (inactive) and the “furin cleavage Z-score” value (30 min) was -0.912 (inactive).

CACDVVCCSMAGNASASA [HC2120] was tested, and the “furin cleavage Z-score” value (7.5 min) was -0.0436 (inactive), the “furin cleavage Z-score” value (15 min) was -0.677 (inactive) and the “furin cleavage Z-score” value (30 min) was -0.296 (inactive).

For CATTPCSGSNAGNASASA [HC1941], the “furin cleavage Z-score” value (7.5 min) was -1.17 (inactive), the “furin cleavage Z-score” value (15 min) was -0.013 (inactive) and the “furin cleavage Z-score” value (30 min) was -0.852 (inactive).

For CAMSTNPKPQAGNASASA [HC161], the “furin cleavage Z-score” value (7.5 min) was 0.554 (inactive), the “furin cleavage Z-score” value (15 min) was -0.264 (inactive) and the “furin cleavage Z-score” value (30 min) was -0.709 (inactive).

CAELSPLLLTAGNASASA [HC491] was tested, and the “furin cleavage Z-score” value (7.5 min) was -1.56 (inactive), the “furin cleavage Z-score” value (15 min) was -0.594 (inactive) and the “furin cleavage Z-score” value (30 min) was 0.347 (inactive).

In the case of CASEPCSAHLAGNASASA [HC2492], the “furin cleavage Z-score” value (7.5 min) is reported as -0.366 (inactive), the “furin cleavage Z-score” value (15 min) is reported as -0.474 (inactive) and the “furin cleavage Z-score” value (30 min) is reported as -0.0579 (inactive).

For CARKRRETSQAGNASASA [FS-2347], the “furin cleavage Z-score” value (7.5 min) was 13.9 (active), the “furin cleavage Z-score” value (15 min) was 14.9 (active) and the “furin cleavage Z-score” value (30 min) was 10.1 (active).

With CARRARHPGQAGNASASA [FS-2448] the “furin cleavage Z-score” value (7.5 min) was 0.222 (inactive), the “furin cleavage Z-score” value (15 min) was -1.48 (inactive) and the “furin cleavage Z-score” value (30 min) was -0.313 (inactive).

In the case of CARDSRSSERAGNASASA [FS-2654], the “furin cleavage Z-score” value (7.5 min) is reported as -1.62 (inactive), the “furin cleavage Z-score” value (15 min) is reported as -0.417 (inactive) and the “furin cleavage Z-score” value (30 min) is reported as -0.301 (inactive).

For CARKTRFIIHAGNASASA [FS-2426], the “furin cleavage Z-score” value (7.5 min) was 0.0934 (inactive), the “furin cleavage Z-score” value (15 min) was -2.08 (inactive) and the “furin cleavage Z-score” value (30 min) was 0.575 (inactive).

CAVHKRSAERAGNASASA [FS-2854] was tested, and the “furin cleavage Z-score” value (7.5 min) was 2.95, the “furin cleavage Z-score” value (15 min) was 4.06 (active) and the “furin cleavage Z-score” value (30 min) was 5.25 (active).

In the case of CARKRRQTGQAGNASASA [FS-2701], the “furin cleavage Z-score” value (7.5 min) is reported as 9.83 (active), the “furin cleavage Z-score” value (15 min) is reported as 11.9 (active) and the “furin cleavage Z-score” value (30 min) is reported as 7.6 (active).

For CARKRRNTIHAGNASASA [FS-2567], the “furin cleavage Z-score” value (7.5 min) was 9.29 (active), the “furin cleavage Z-score” value (15 min) was 10.7 (active) and the “furin cleavage Z-score” value (30 min) was 9.63 (active).

With CAKLTPIAAAAGNASASA [HC1638] the “furin cleavage Z-score” value (7.5 min) was -0.902 (inactive), the “furin cleavage Z-score” value (15 min) was 0.513 (inactive) and the “furin cleavage Z-score” value (30 min) was -0.874 (inactive).

CARKRRDVMQAGNASASA [FS-1905] was tested, and the “furin cleavage Z-score” value (7.5 min) was 8.11 (active), the “furin cleavage Z-score” value (15 min) was 9.14 (active) and the “furin cleavage Z-score” value (30 min) was 9.14 (active).

In the case of CAGAERKMRDAGNASASA [FS-653], the “furin cleavage Z-score” value (7.5 min) is reported as 2.56, the “furin cleavage Z-score” value (15 min) is reported as 3.75 (active) and the “furin cleavage Z-score” value (30 min) is reported as 3.61 (active).

For CASNCRHERDAGNASASA [FS-722], the “furin cleavage Z-score” value (7.5 min) was 1.11, the “furin cleavage Z-score” value (15 min) was 0.623 (inactive) and the “furin cleavage Z-score” value (30 min) was 1.08.

In the case of CAENKVVILDAGNASASA [HC1284], the “furin cleavage Z-score” value (7.5 min) is reported as -1.51 (inactive), the “furin cleavage Z-score” value (15 min) is reported as 0.132 (inactive) and the “furin cleavage Z-score” value (30 min) is reported as -0.906 (inactive).

With CARPRRARRDAGNASASA [FS-289] the “furin cleavage Z-score” value (7.5 min) was 10.4 (active), the “furin cleavage Z-score” value (15 min) was 10.6 (active) and the “furin cleavage Z-score” value (30 min) was 7.54 (active).

With CAENLRKRRDAGNASASA [FS-585] the “furin cleavage Z-score” value (7.5 min) was 13.3 (active), the “furin cleavage Z-score” value (15 min) was 14.1 (active) and the “furin cleavage Z-score” value (30 min) was 10.9 (active).

CAGWSRARRDAGNASASA [FS-334] was tested, and the “furin cleavage Z-score” value (7.5 min) was 9.99 (active), the “furin cleavage Z-score” value (15 min) was 12.4 (active) and the “furin cleavage Z-score” value (30 min) was 9.61 (active).

With CARPRRPNGDAGNASASA [FS-1913] the “furin cleavage Z-score” value (7.5 min) was -0.861 (inactive), the “furin cleavage Z-score” value (15 min) was -0.812 (inactive) and the “furin cleavage Z-score” value (30 min) was 0.059 (inactive).

In the case of CAGVVTSTWVAGNASASA [HC2156], the “furin cleavage Z-score” value (7.5 min) is reported as 0.312 (inactive), the “furin cleavage Z-score” value (15 min) is reported as -0.173 (inactive) and the “furin cleavage Z-score” value (30 min) is reported as -0.545 (inactive).

CAPSGCPPDSAGNASASA [HC1347] was tested, and the “furin cleavage Z-score” value (7.5 min) was 0.626 (inactive), the “furin cleavage Z-score” value (15 min) was 0.736 (inactive) and the “furin cleavage Z-score” value (30 min) was -1.37 (inactive).

With CAACQRQKKVAGNASASA [HC1393] the “furin cleavage Z-score” value (7.5 min) was 0.424 (inactive), the “furin cleavage Z-score” value (15 min) was -0.843 (inactive) and the “furin cleavage Z-score” value (30 min) was -0.382 (inactive).

In the case of CAEVDVQARDAGNASASA [FS-1628], the “furin cleavage Z-score” value (7.5 min) is reported as -1.25 (inactive), the “furin cleavage Z-score” value (15 min) is reported as 0.00773 (inactive) and the “furin cleavage Z-score” value (30 min) is reported as -1.04 (inactive).

In the case of CARPERYRRHAGNASASA [FS-491], the “furin cleavage Z-score” value (7.5 min) is reported as 12.7 (active), the “furin cleavage Z-score” value (15 min) is reported as 14.8 (active) and the “furin cleavage Z-score” value (30 min) is reported as 11.1 (active).

In the case of CARPVRDCDDAGNASASA [FS-3028], the “furin cleavage Z-score” value (7.5 min) is reported as 0.136 (inactive), the “furin cleavage Z-score” value (15 min) is reported as 1.92 and the “furin cleavage Z-score” value (30 min) is reported as 1.99.

CARPERKRRDAGNASASA [FS-1066] was tested, and the “furin cleavage Z-score” value (7.5 min) was 14.3 (active), the “furin cleavage Z-score” value (15 min) was 14.2 (active) and the “furin cleavage Z-score” value (30 min) was 10.6 (active).

For CARPERGARGAGNASASA [FS-2737], the “furin cleavage Z-score” value (7.5 min) was -0.85 (inactive), the “furin cleavage Z-score” value (15 min) was 0.79 (inactive) and the “furin cleavage Z-score” value (30 min) was 0.188 (inactive).

With CARPERGPRGAGNASASA [FS-1264] the “furin cleavage Z-score” value (7.5 min) was 1.01, the “furin cleavage Z-score” value (15 min) was 0.671 (inactive) and the “furin cleavage Z-score” value (30 min) was 1.51.

In the case of CARPMRPVGHAGNASASA [FS-2739], the “furin cleavage Z-score” value (7.5 min) is reported as -0.34 (inactive), the “furin cleavage Z-score” value (15 min) is reported as -0.708 (inactive) and the “furin cleavage Z-score” value (30 min) is reported as 1.89.

In the case of CAKVHRQRRDAGNASASA [FS-48], the “furin cleavage Z-score” value (7.5 min) is reported as 6.48 (active), the “furin cleavage Z-score” value (15 min) is reported as 5.35 (active) and the “furin cleavage Z-score” value (30 min) is reported as 4.45 (active).

CALLTRIPGFAGNASASA [FS-3146] was tested, and the “furin cleavage Z-score” value (7.5 min) was -0.34 (inactive), the “furin cleavage Z-score” value (15 min) was 0.0643 (inactive) and the “furin cleavage Z-score” value (30 min) was -0.495 (inactive).

With CALLLFAGVDAGNASASA [HC348] the “furin cleavage Z-score” value (7.5 min) was -0.657 (inactive), the “furin cleavage Z-score” value (15 min) was -0.224 (inactive) and the “furin cleavage Z-score” value (30 min) was -1.23 (inactive).

In the case of CALLTRARRDAGNASASA [FS-1362], the “furin cleavage Z-score” value (7.5 min) is reported as 10.7 (active), the “furin cleavage Z-score” value (15 min) is reported as 11.2 (active) and the “furin cleavage Z-score” value (30 min) is reported as 8.73 (active).
